The text below walks through data of PubChem BioAssay (Tox21).

Assay [1] is described as follows: qHTS assay to identify small molecule agonists of the estrogen receptor alpha (ER-alpha) signaling pathway in the presence of an antagonist - cell viability counter screen (AID 1259386).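 Further: series mostly up to about 92 µM; cells exposed to compounds for 22 h at 37 °C before the viability read; nearly all actives have a fitted effect of over 30% in size.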 In outline:
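Steps: 5-day stripped-FBS culture; seed and incubate 24hr; add ICI-182,780 (10.0nM final); pin 15-point compound titration; incubate 22hr at 37C; add CellTiter-Fluor at 21hr; read fluorescence.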
A general note: Quantitative high-throughput screening tests each substance at several concentrations.

In assay [2] the target is Progesterone receptor (Homo sapiens) (UniProt P06401). Kind of assay: qHTS assay to identify small molecule agonists of the progesterone receptor (PR) signaling pathway (AID 1346784; calls by dose curve; further: nearly all actives have a fitted effect of over 30% in size). In outline: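 Agonist mode, quantitative HTS format in a HEK 293T line expressing a UAS-controlled beta-lactamase reporter; 16 hr compound exposure at 37C in 2% charcoal-stripped FBS, then LiveBLAzer B/G FRET fluorescence.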
Chain of Progesterone receptor (Homo sapiens) (P06401 whole entry, looked up): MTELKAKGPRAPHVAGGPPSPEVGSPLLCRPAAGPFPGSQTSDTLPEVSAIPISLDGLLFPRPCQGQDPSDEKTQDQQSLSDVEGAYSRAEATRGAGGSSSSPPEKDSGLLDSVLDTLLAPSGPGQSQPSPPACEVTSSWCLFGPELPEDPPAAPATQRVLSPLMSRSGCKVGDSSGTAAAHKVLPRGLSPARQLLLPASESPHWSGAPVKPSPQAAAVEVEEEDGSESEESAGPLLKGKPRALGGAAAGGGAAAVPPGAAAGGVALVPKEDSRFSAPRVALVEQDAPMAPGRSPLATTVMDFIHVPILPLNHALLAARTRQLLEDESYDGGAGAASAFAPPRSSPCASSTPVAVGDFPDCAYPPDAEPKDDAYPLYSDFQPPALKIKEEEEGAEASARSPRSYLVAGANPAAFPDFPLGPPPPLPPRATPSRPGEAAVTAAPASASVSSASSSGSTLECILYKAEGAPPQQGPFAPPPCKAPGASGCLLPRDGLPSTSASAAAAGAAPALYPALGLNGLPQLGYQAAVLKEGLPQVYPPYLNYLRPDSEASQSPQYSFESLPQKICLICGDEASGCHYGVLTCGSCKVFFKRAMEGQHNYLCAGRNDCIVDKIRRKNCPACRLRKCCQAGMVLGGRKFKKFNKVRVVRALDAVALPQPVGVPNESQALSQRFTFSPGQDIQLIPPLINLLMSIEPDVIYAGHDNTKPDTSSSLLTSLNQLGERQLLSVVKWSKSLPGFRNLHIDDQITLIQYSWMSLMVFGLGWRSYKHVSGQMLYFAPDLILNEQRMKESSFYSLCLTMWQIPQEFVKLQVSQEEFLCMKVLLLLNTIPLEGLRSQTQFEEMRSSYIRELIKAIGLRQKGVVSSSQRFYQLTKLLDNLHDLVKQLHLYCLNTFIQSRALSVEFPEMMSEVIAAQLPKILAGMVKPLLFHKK

Assay [3] shares this target. Briefly: qHTS assay to identify small molecule antagonists of the progesterone receptor (PR) signaling pathway (AID 1346795; active means well fitted inhibition curve with a large enough effect in the signal ratio in the repeat runs, not every such curve was filed as active; the % refers to the signal ratio). In outline:
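HEK293T PR-UAS-bla reporter cells in charcoal-stripped serum (2%) received compound after a 6 hr settling period, followed by R5020 agonist at 1 nM final; 16 hr incubation preceded the FRET substrate step and fluorescence measurement.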

Assay [4] in a line: qHTS assay to identify small molecule antagonists of the progesterone receptor (PR) signaling pathway - cell viability counter screen (AID 1346798). Further: series mostly up to about 92 µM; nearly all actives have a fitted effect of over 50% in size. In outline:
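Same-well multiplex: after 16 hr at 37C with compound and R5020 stimulation, HEK293T cells carrying a UAS-bla reporter received LiveBLAzer substrate (2 hr RT), then CellTiter-Glo (30 min RT) for luminescent viability.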

Assay [5] in a line: qHTS assay to identify small molecule agonists of the progesterone receptor (PR) signaling pathway - cell viability counter screen (AID 1346799; calls by dose curve; further: nearly all actives have a fitted effect of over 45% in size; further: potency means the concentration at half of the fitted maximal effect). In outline: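 Counter screen for cytotoxicity: compound-treated PR-UAS-bla HEK293T cells (16 hr, 37C, 5% CO2) were assayed with CellTiter-Glo, luminescence measured after 30 min at room temperature.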
A short description of assay [6]: qHTS assay to identify small molecule antagonists of the TGF-beta/Smad signaling pathway - cell viability counter screen (AID 1346824). Further: nearly all actives have a fitted effect of over 50% in size. The method in brief: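 SBE-bla HEK 293T cells were plated overnight at 37 C, then given compounds in DMSO plus TGF-beta1 (added as 0.25 ng/mL solution) for 5 hr. After the bla read, CellTiter-Glo was added to the same wells and luminescence read after 30 min at room temperature.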

Assay [7] is described as follows: qHTS assay to identify small molecule agonists of the TGF-beta/Smad signaling pathway - cell viability counter screen (AID 1346829). Further: top concentration of the series differs between compounds; nearly all actives have a fitted effect of over 45% in size. In outline:
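Luminescence from CellTiter-Glo, read after a 30 min room-temperature incubation, gives cell viability of SBE-bla HEK 293T cells treated 5 hr with compounds at 37 C.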

Assay [8] in a line: qHTS assay to identify small molecule agonists of the TGF-beta/Smad signaling pathway (AID 1346859; active means well fitted activation curve with a large enough effect in the signal ratio in the repeat runs, not every such curve was filed as active; the % refers to the signal ratio; further: series mostly up to about 77 µM). The method in brief:
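Smad-responsive beta-lactamase reporter cells (HEK 293T) received compounds from DMSO stocks after overnight attachment, were incubated 5 hr, then treated 2 hr with FRET substrate before dual-emission fluorescence measurement (405 nm excitation).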

In assay [9] the target is Thyrotropin-releasing hormone receptor (Homo sapiens) (UniProt P34981). Kind of assay: qHTS assay to identify small molecule antagonists of the thyrotropin-releasing hormone receptor (TRHR) signaling pathway (AID 1346877; active means well fitted inhibition curve with a large enough effect in the repeat runs, not every such curve was filed as active; further: series mostly up to about 51 µM). In outline:
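Human TRHR in HEK293 cells; inhibition of the intracellular calcium rise triggered by 1 nM TRH was followed by fluorescence over 3 min. Compounds were run at 15 concentrations, three replicates each.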

Assay [10] shares this target. Kind of assay: qHTS assay to identify small molecule agonists of the thyrotropin-releasing hormone receptor (TRHR) signaling pathway (AID 1346891; calls by dose curve;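 further: HEK293 cells expressing TRHR with calcium dye readout; series mostly up to about 58 µM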). In outline: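 Agonist-mode calcium mobilisation screen: TRHR-transfected HEK293 cells cultured overnight (18 h), dye-loaded for 2 h at 37 °C, exposed to compounds, and monitored by fluorescence for 3 min.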

Structures are written as SMILES. Unmarked numbers belong to inactive results. Records with an inconclusive call do not appear. Activity calls are given as the source filed them. Unless noted, the call rests on the fitted dose curve; in most records, active means well fitted curve in the direction sought with a large enough effect in the repeat runs; inconclusive means weak or mixed curves; inactive means no such curve, though single readings can be large; an effect the other way counts as inactive or inconclusive.

Chain of Thyrotropin-releasing hormone receptor (Homo sapiens) (P34981 whole entry, looked up): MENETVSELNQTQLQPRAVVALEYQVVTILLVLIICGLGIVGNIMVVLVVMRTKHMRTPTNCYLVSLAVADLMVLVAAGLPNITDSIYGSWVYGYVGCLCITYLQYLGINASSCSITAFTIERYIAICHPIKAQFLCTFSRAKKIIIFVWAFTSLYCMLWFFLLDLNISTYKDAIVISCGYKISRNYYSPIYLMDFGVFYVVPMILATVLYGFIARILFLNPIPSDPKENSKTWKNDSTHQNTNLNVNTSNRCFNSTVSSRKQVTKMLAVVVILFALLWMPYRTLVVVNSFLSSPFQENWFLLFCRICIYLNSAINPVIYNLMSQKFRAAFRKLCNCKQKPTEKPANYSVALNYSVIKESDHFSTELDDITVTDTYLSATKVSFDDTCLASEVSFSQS

In the case of `CCCCCCCCCCCCSCCOCCO`, the Potency entry in assay [1], in assay [2], in assay [3], in assay [4] and in [5] was “inactive” each time. The outcome in assay [6], in [7], in assay [8], in assay [9] and in assay [10] was inactive.
`CC(C)(O)C(=O)O`: the Potency entry in assay [1], in assay [2], in assay [3], in assay [4] and in assay [5] was “inactive” each time. For the same compound, the compound was classed as inactive in assay [6], in assay [7] and in [8].
For `CCCCCCCCCC(C)C=O` (centres undefined), the Potency entry in [1], in assay [2], in assay [3] and in assay [4] was “inactive” throughout. The Potency in assay [5] was 43.3 µM (active). The compound was classed as inactive in assay [6], in assay [7], in assay [8], in assay [9] and in assay [10].
Consider `COc1cccc([C@H](O)C2CCN(CCc3ccc(F)cc3)CC2)c1OC`, for which the Potency result in assay [1], in assay [2], in assay [3], in assay [4] and in [5] was “inactive” each time. Further, the result in assay [6], in [7], in assay [8], in assay [9] and in assay [10] was inactive.
Turning to `COC(=O)c1cc(Cl)ccc1[N+](=O)[O-]`, the Potency result in assay [1], in [2], in assay [3], in assay [4] and in [5] was “inactive” in each case. For the same compound, the call in [6], in assay [7], in assay [8], in assay [9] and in [10] was inactive.
In the case of `Cc1cc(N)n(-c2ccccc2)n1`, the Potency result in [1], in assay [2], in [3], in [4] and in [5] was “inactive” each time. Also, the result in assay [6], in [7], in [8], in assay [9] and in [10] was inactive.
In the case of `N#CCCCC(C#N)CCC#N` (centres undefined), the Potency result in assay [1], in assay [2], in assay [3], in assay [4] and in [5] was “inactive” in each case. In addition, the outcome in assay [6], in [7] and in assay [8] was inactive.
In the case of `CCCCCCCCNC`, the Potency result in [1], in [2], in [3], in assay [4] and in assay [5] was “inactive” throughout. Moreover, the compound was classed as inactive in assay [6], in assay [7], in assay [8], in assay [9] and in [10].
`O=C(O)c1ccc2cc(O)ccc2c1`: the Potency result in assay [1], in assay [2], in [3], in assay [4] and in assay [5] was “inactive” each time. In addition, the compound was called inactive in assay [6], in [7], in assay [8], in [9] and in assay [10].
For the compound `CCOCCn1c(N2CCCN(C)CC2)nc2ccccc21`, the Potency result in assay [1], in [2], in assay [3], in assay [4] and in [5] was “inactive” in each case. Moreover, the outcome in assay [6], in [7], in assay [8], in assay [9] and in assay [10] was inactive.
As for `Nc1nc(Cl)nc2c1ncn2[C@H]1C[C@H](O)[C@@H](CO)O1`, the Potency result in [1], in [2], in [3], in assay [4] and in assay [5] was “inactive” each time. Besides, the call in assay [6], in [7], in assay [8], in assay [9] and in assay [10] was inactive.
`O=C(c1ccco1)N1CCNCC1`: the Potency entry in assay [1], in assay [2], in [3], in assay [4] and in [5] was “inactive” throughout. In addition, the compound was called inactive in [6], in [7], in [8], in assay [9] and in [10].
Consider `CCC(CC)C(=O)O`, for which the Potency entry in assay [1], in assay [2], in assay [3], in assay [4] and in assay [5] was “inactive” throughout. Also, the call in [6], in assay [7], in [8], in [9] and in assay [10] was inactive.
Take `CCC[Si](OC)(OC)OC`: the Potency result in assay [1], in [2], in assay [3], in assay [4] and in assay [5] was “inactive” in each case. The compound was called inactive in [6], in assay [7], in assay [8], in [9] and in [10].
Consider `CCCCOC(=O)CC#N`, for which the Potency entry in assay [1], in [2], in assay [3], in assay [4] and in assay [5] was “inactive” throughout. Moreover, the compound was called inactive in [6], in assay [7] and in assay [8].
Take `CNc1ccccc1`: the Potency entry in assay [1], in [2], in assay [3], in assay [4] and in assay [5] was “inactive” throughout. The compound was classed as inactive in assay [6], in [7] and in assay [8].
In the case of `CC1(C)[C@@H]2CC[C@]3(C2)[C@@H]1C(=O)CCC3(C)C`, the Potency result in assay [1], in assay [2], in assay [3] and in [4] was “inactive” throughout. Besides, in assay [5], the Potency is 27.3 µM (active). The compound was called inactive in assay [6], in assay [7] and in [8].
For `COC(=O)Cc1cccc2ccccc12`, the Potency entry in assay [1], in [2], in assay [3], in [4] and in assay [5] was “inactive” in each case. The compound was classed as inactive in assay [6], in assay [7] and in assay [8].
In the case of `Cc1ccc(Cl)c(OCC(O)CNC(C)(C)C)c1` (centres undefined), the Potency entry in assay [1], in [2], in assay [3], in assay [4] and in assay [5] was “inactive” each time. Besides, the outcome in assay [6], in [7], in assay [8], in [9] and in assay [10] was inactive.
With `O=C(c1ccc(Cl)cc1)c1ccc(Cl)cc1`, the Potency result in assay [1], in assay [2], in assay [3], in [4] and in [5] was “inactive” each time. The compound was classed as inactive in assay [6], in assay [7], in [8], in assay [9] and in assay [10].
For `NC(=O)c1cc[n+](CC2=C(C(=O)[O-])N3C(=O)[C@@H](NC(=O)Cc4cccs4)[C@H]3SC2)cc1`, the Potency entry in assay [1], in assay [2], in assay [3], in assay [4] and in assay [5] was “inactive” throughout. For the same compound, the outcome in assay [6], in assay [7] and in [8] was inactive.
With `CC/C=C\CCO`, the Potency result in assay [1], in assay [2], in [3], in assay [4] and in [5] was “inactive” in each case. In addition, the compound was called inactive in assay [6], in assay [7], in [8], in [9] and in assay [10].
On to `Cc1ccc(NC=O)c(C)c1`, for which the Potency result in [1], in assay [2], in [3], in [4] and in assay [5] was “inactive” in each case. The compound was called inactive in assay [6], in assay [7], in assay [8], in [9] and in [10].
In the case of `NC(=O)c1ccccc1`, the Potency result in [1], in [2], in assay [3], in assay [4] and in assay [5] was “inactive” each time. Also, the compound was called inactive in [6], in assay [7], in assay [8], in assay [9] and in assay [10].
As for `CC(=O)CC/C=C(\C)CC/C=C(\C)CC/C=C(\C)CCC=C(C)C`, the Potency result in assay [1], in [2], in assay [3], in assay [4] and in assay [5] was “inactive” each time. For the same compound, the compound was classed as inactive in [6], in [7] and in assay [8].
